Growth inhibition data for ten compounds are collected here from PubChem BioAssay (NCI).

The panel holds about 79,000 compounds, 15% with a hit somewhere; the sample as a whole holds those more often. Unmarked numbers belong to inactive results. Activity calls are given as the source filed them. No stated cut-off is given here; in the data, active means growth inhibition above about 70%; inactive means the rest.

Experiment [1] is described as follows: NCI Yeast Anticancer Drug Screen. Data for the rad50 strain (AID 155).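 Further: 0% = growth of vehicle-only cultures of the same strain.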 Particulars: S. cerevisiae rad50 strain growth inhibition, stronger effect = higher value. The method in brief:
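Compounds were tested on a yeast strain with an engineered DNA damage repair alteration; the reported value is growth inhibition normalised to vehicle treatment.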

The nature of experiment [2]: NCI Yeast Anticancer Drug Screen. Data for the mec2-1 strain (AID 157). Particulars: S. cerevisiae mec2-1 strain, stronger effect = higher value. The method in brief: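 Test agents were screened against the mec2-1 yeast strain, with defined DNA repair or cell cycle alteration. Growth was scored as inhibition against vehicle-only controls.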
Experiment [3] can be described thus: NCI Yeast Anticancer Drug Screen. Data for the sgs1 mgt1 strain (AID 161).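 Further: 0% = growth of cultures given vehicle only.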 Particulars: S. cerevisiae sgs1 mgt1 strain, stronger effect = higher value. The method in brief: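 Inhibition of yeast growth, normalised to vehicle-treated controls, is reported for a strain bearing genetic alterations in DNA damage repair.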
The nature of experiment [4]: NCI Yeast Anticancer Drug Screen. Data for the cln2 rad14 strain (AID 165).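 Further: 0% = growth equal to vehicle treated cultures.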 Particulars: S. cerevisiae cln2 rad14 strain, stronger effect = higher value. The method in brief:
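Growth of compound-exposed yeast (cln2 rad14 genotype) measured and expressed as inhibition relative to vehicle.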

Experiment [5] in a line: NCI Yeast Anticancer Drug Screen. Data for the bub3 strain (AID 167). As to conditions: S. cerevisiae bub3 mutant strain, stronger effect = higher value. The method in brief:
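Growth of a checkpoint-deficient yeast mutant is measured after compound exposure. Values represent inhibition relative to vehicle.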

The nature of experiment [6]: NCI Yeast Anticancer Drug Screen. Data for the mlh1 rad18 strain (AID 175). Particulars: S. cerevisiae mlh1 rad18 strain growth inhibition, stronger effect = higher value. The method in brief: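 In this whole-cell yeast screen, a strain with altered DNA damage repair is challenged with compound, and its growth is measured against matched vehicle-treated controls.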
The mark [7] stands for this setting: at 5.0 µM (retest, dose inferred, filed as 0.5).
Setting [8] is: at 50.0 µM (retest, dose inferred, filed as 5.0).

As for `CCCCCCCCCCCCCC1OC(=O)C(C)=C1C(=O)O` (stereo not given), the growth inhibition was -10% in experiment [1] (setting [7]); 50% in experiment [1] (setting [8]); 72.6% (active) in experiment [1] (at 50.0 µM); -7% in experiment [2] (setting [7]); 73% (active) in experiment [2] (setting [8]); 26.9% in experiment [2] (at 50.0 µM). Besides, the growth inhibition in experiment [3] (setting [7]) is -2%; in experiment [3] (setting [8]), 60%; in experiment [3] (at 50.0 µM), 47.5%; in experiment [4] (setting [7]), -65%; in experiment [4] (setting [8]), 59%; in experiment [4] (at 50.0 µM), 10.6%. Also, the growth inhibition was -17% in experiment [5] (setting [7]); -25% in experiment [5] (setting [8]); 27.4% in experiment [5] (at 50.0 µM); -10% in experiment [6] (setting [7]); 74% (active) in experiment [6] (setting [8]); 61.9% in experiment [6] (at 50.0 µM).

Turning to `C[n+]1c(-c2ccc(/C=N/Nc3n[nH]c(=S)n3/N=C/c3ccc(-c4cn5ccsc5[n+]4C)cc3)cc2)cn2ccsc21`, the growth inhibition in experiment [1] (setting [7]) was -14%; in experiment [1] (setting [8]) it was 97% (active); in experiment [1] (at 50.0 µM) it was 97.9% (active); in experiment [2] (setting [7]), -2%; in experiment [2] (setting [8]), 97% (active); in experiment [2] (at 50.0 µM), 94.2% (active). Moreover, the growth inhibition in experiment [3] (setting [7]) is -4%; in experiment [3] (setting [8]) it was 96% (active); in experiment [3] (at 50.0 µM) it was 95.3% (active); in experiment [4] (setting [7]), -6%; in experiment [4] (setting [8]), 94% (active); in experiment [4] (at 50.0 µM), 93.8% (active). Moreover, the growth inhibition in experiment [5] (setting [7]) is -29%; in experiment [5] (setting [8]), 98% (active); in experiment [5] (at 50.0 µM), 96.5% (active); in experiment [6] (setting [7]) it was -2%; in experiment [6] (setting [8]), 97% (active); in experiment [6] (at 50.0 µM) it was 93.5% (active).

Regarding `CNCC(O)c1cccc(O)c1` (stereo not given), the growth inhibition in experiment [1] (setting [7]) is 7%; in experiment [1] (setting [8]) it was 11%; in experiment [1] (at 50.0 µM), 74.9% (active); in experiment [2] (setting [7]), 2%; in experiment [2] (setting [8]) it was -9%; in experiment [2] (at 50.0 µM), 14.8%. Also, the growth inhibition was 2% in experiment [3] (setting [7]); -7% in experiment [3] (setting [8]); 45% in experiment [3] (at 50.0 µM); 8% in experiment [4] (setting [7]); -12% in experiment [4] (setting [8]); 19% in experiment [4] (at 50.0 µM). The growth inhibition in experiment [5] (setting [7]) is 0%; in experiment [5] (setting [8]) it was -18%; in experiment [5] (at 50.0 µM), 21.2%; in experiment [6] (setting [7]) it was 1%; in experiment [6] (setting [8]), -5%; in experiment [6] (at 50.0 µM), 31%.

Regarding `COc1ccc(-c2nnc(C)nc2-c2ccc(OC)cc2)cc1`, the growth inhibition in experiment [1] (setting [7]) is 3%; in experiment [1] (setting [8]), -1%; in experiment [1] (at 50.0 µM) it was 22.1%; in experiment [2] (setting [7]), -1%; in experiment [2] (setting [8]), 7%; in experiment [2] (at 50.0 µM) it was 1.2%. The growth inhibition in experiment [3] (setting [7]) is 3%; in experiment [3] (setting [8]), 19%; in experiment [3] (at 50.0 µM), 23.2%; in experiment [4] (setting [7]), -6%; in experiment [4] (setting [8]), -1%; in experiment [4] (at 50.0 µM), 17.6%. In addition, the growth inhibition in experiment [5] (setting [7]) is 14%; in experiment [5] (setting [8]), 41%; in experiment [5] (at 50.0 µM) it was 81.6% (active); in experiment [6] (setting [7]), 0%; in experiment [6] (setting [8]) it was 2%; in experiment [6] (at 50.0 µM) it was 13.2%.

For the compound `CCCCCCCCCCN(CCCCCCCCCC)C1CC(OC2CC(O)(C(O)CO)Cc3c(O)c4c(c(O)c32)C(=O)c2c(OC)cccc2C4=O)OC(C)C1O` (stereo not given), the growth inhibition in experiment [1] (setting [7]) is 15%; in experiment [1] (setting [8]), 87% (active); in experiment [1] (at 50.0 µM), 43.5%; in experiment [2] (setting [7]), 8%; in experiment [2] (setting [8]) it was 94% (active); in experiment [2] (at 50.0 µM), 93.5% (active). Moreover, the growth inhibition in experiment [3] (setting [7]) was 10%; in experiment [3] (setting [8]), 93% (active); in experiment [3] (at 50.0 µM), 5.25%; in experiment [4] (setting [7]), 7%; in experiment [4] (setting [8]) it was 88% (active); in experiment [4] (at 50.0 µM) it was 81.8% (active). The growth inhibition is 14% in experiment [5] (setting [7]); 90% (active) in experiment [5] (setting [8]); 90.8% (active) in experiment [5] (at 50.0 µM); 17% in experiment [6] (setting [7]); 87% (active) in experiment [6] (setting [8]); 90.5% (active) in experiment [6] (at 50.0 µM).

On to `O=c1cccccc1[O-].O=c1cccccc1[O-].O=c1cccccc1[O-].[Dy+3]`, for which the growth inhibition in experiment [1] (setting [7]) is 19%; in experiment [1] (setting [8]), 19%; in experiment [1] (at 50.0 µM), 92.8% (active); in experiment [2] (setting [7]), 18%; in experiment [2] (setting [8]), 18%; in experiment [2] (at 50.0 µM), 92.8% (active). In addition, the growth inhibition in experiment [3] (setting [7]) is 14%; in experiment [3] (setting [8]) it was 14%; in experiment [3] (at 50.0 µM), 91.6% (active); in experiment [4] (setting [7]), 10%; in experiment [4] (setting [8]) it was 10%; in experiment [4] (at 50.0 µM) it was 80.2% (active). Besides, the growth inhibition in experiment [5] (setting [7]) is 7%; in experiment [5] (setting [8]) it was 7%; in experiment [5] (at 50.0 µM) it was 93.2% (active); in experiment [6] (setting [7]) it was 10%; in experiment [6] (setting [8]), 10%; in experiment [6] (at 50.0 µM), 92% (active).

With `CC(=O)N(C1=C(Cl)C(=O)c2ccccc2C1=O)c1ccc(C)cc1`, the growth inhibition in experiment [1] (setting [7]) was 99% (active); in experiment [1] (setting [8]), 99% (active); in experiment [1] (at 50.0 µM), 99.5% (active); in experiment [2] (setting [7]) it was 100% (active); in experiment [2] (setting [8]) it was 100% (active); in experiment [2] (at 50.0 µM), 99.5% (active). Besides, the growth inhibition in experiment [3] (setting [7]) was 100% (active); in experiment [3] (setting [8]), 100% (active); in experiment [3] (at 50.0 µM), 99.6% (active); in experiment [4] (setting [7]), 100% (active); in experiment [4] (setting [8]), 98% (active); in experiment [4] (at 50.0 µM), 94% (active). Besides, the growth inhibition in experiment [5] (setting [7]) is 99% (active); in experiment [5] (setting [8]), 99% (active); in experiment [5] (at 50.0 µM) it was 96.5% (active); in experiment [6] (setting [7]) it was 100% (active); in experiment [6] (setting [8]), 100% (active); in experiment [6] (at 50.0 µM), 99.5% (active).

`O=P(OCCCl)(OCCCl)C(Nc1cccc2ccccc12)c1ccccc1` (stereo not given): the growth inhibition in experiment [1] (setting [7]) is 7%; in experiment [1] (setting [8]), 86% (active); in experiment [1] (at 50.0 µM) it was 91% (active); in experiment [2] (setting [7]) it was -8%; in experiment [2] (setting [8]), 72% (active); in experiment [2] (at 50.0 µM), 91.4% (active). For the same compound, the growth inhibition is 5% in experiment [3] (setting [7]); 86% (active) in experiment [3] (setting [8]); 88.5% (active) in experiment [3] (at 50.0 µM); -1% in experiment [4] (setting [7]); 86% (active) in experiment [4] (setting [8]); 87.5% (active) in experiment [4] (at 50.0 µM). The growth inhibition in experiment [5] (setting [7]) is 1%; in experiment [5] (setting [8]), 87% (active); in experiment [5] (at 50.0 µM) it was 86.7% (active); in experiment [6] (setting [7]), 4%; in experiment [6] (setting [8]), 84% (active); in experiment [6] (at 50.0 µM), 90.2% (active).

Take `COc1ccc2c(Cc3ccc(O)cc3)cncc2c1O`: the growth inhibition in experiment [1] (setting [7]) was -1%; in experiment [1] (setting [8]), 6%; in experiment [1] (at 50.0 µM), 8.65%; in experiment [2] (setting [7]), -8%; in experiment [2] (setting [8]), 26%; in experiment [2] (at 50.0 µM), 51.5%. The growth inhibition in experiment [3] (setting [7]) was -3%; in experiment [3] (setting [8]) it was 16%; in experiment [3] (at 50.0 µM) it was -7.15%; in experiment [4] (setting [7]), 5%; in experiment [4] (setting [8]), 4%; in experiment [4] (at 50.0 µM), 91.8% (active). Besides, the growth inhibition was -5% in experiment [5] (setting [7]); -4% in experiment [5] (setting [8]); 71.5% (active) in experiment [5] (at 50.0 µM); 6% in experiment [6] (setting [7]); 27% in experiment [6] (setting [8]); 97.6% (active) in experiment [6] (at 50.0 µM).

`O=C(CCc1ccccc1)OCC1OC(OC(=O)CCc2ccccc2)C(OC(=O)CCc2ccccc2)C(OC(=O)CCc2ccccc2)C1OC(=O)CCc1ccccc1` (stereo not given): the growth inhibition in experiment [1] (setting [7]) was 1%; in experiment [1] (setting [8]), 4%; in experiment [1] (at 50.0 µM) it was 25.6%; in experiment [2] (setting [7]) it was 0%; in experiment [2] (setting [8]) it was -2%; in experiment [2] (at 50.0 µM), 21.4%. Also, the growth inhibition in experiment [3] (setting [7]) is -3%; in experiment [3] (setting [8]), -22%; in experiment [3] (at 50.0 µM) it was 19.7%; in experiment [4] (setting [7]), 0%; in experiment [4] (setting [8]), -1%; in experiment [4] (at 50.0 µM) it was -0.4%. The growth inhibition in experiment [5] (setting [7]) is 2%; in experiment [5] (setting [8]), 1%; in experiment [5] (at 50.0 µM), -6.35%; in experiment [6] (setting [7]) it was -3%; in experiment [6] (setting [8]) it was 3%; in experiment [6] (at 50.0 µM), 45.4%.
